Screening data as filed in PubChem.
Compounds with a hit are over-represented: about 21% of the library has one in this group of screens.
Pf growth 48h: inhibits P. falciparum growth in the first generation, 48 h; P. falciparum luciferase growth in erythrocytes, 48 h; Potency, µM (doses to about 28.7 µM), for inactives: at the highest dose activity change, negative = inhibition, hits mostly inhibitors; 310,000 tested, 5.9% active; also: potency is read from the fitted curve at half-maximal effect; % is scaled to controls: 0 for no effect and ±100 for the full control effect
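Growth was read as firefly luciferase luminescence after a 48 h, 37 C, 5% CO2 exposure of compounds to reporter-bearing P. falciparum cultures (0.1% parasitemia, 2% hematocrit final) in Albumax-supplemented RPMI 1640.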
Cycloheximide cs: counter-screen hit for Shiga toxin inhibitors, cycloheximide. cell reporter, cycloheximide protein synthesis inhibition counterscreen. max response, %. 300,000 tested, 12% active. AID 2314; in the data active = max response mostly above about 13%, no sharp cut-off; inactive = mostly below about 14%; also: read at 38.3 µM for the half of the compounds with a filed dose; 0% is about no effect
Shiga toxin inh: inhibitors of Shiga toxin in Vero cells; AID 2315; 290,000 tested, 9.2% active; Vero cells, Shiga toxin protein synthesis inhibition reporter; inhibition, % at 38.7 µM; in the data active = inhibition mostly above about 28%, no sharp cut-off; inactive = mostly below about 43%; also: 0% is about no effect
Pf growth 96h: P. falciparum growth inhibition at 96 hour, primary screen for plastid delayed-death inhibitors; P. falciparum luciferase reporter growth, 96 h; Potency, µM (series often up to 28.7 µM), for the others: at the top dose activity change, negative = inhibition, actives largely listed as inhibitors; 320,000 tested, 6.9% active; AID 504834; also: potency is read from the fitted curve at half-maximal effect; % is scaled to controls: 0 for no effect and ±100 for the full control effect
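96 h incubation, 37 C, 5% CO2, of luciferase-reporter P. falciparum-infected RBCs (2% hematocrit, 0.05% parasitemia final) with test compounds; endpoint luminescence.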
The depositor's hits bear a star; ? = inconclusive; . = no result shown; [ ] = remark or other dose. Unless noted, calls follow the shape of the dose curve; as a rule, active = well fitted inhibition curve with a large enough effect; inconclusive = small, poorly fitted or top-dose-only effect, or another doubt; inactive = no such curve, though single readings can be large or run the other way.

SMILES	Pf growth 48h	Cycloheximide cs	Shiga toxin inh	Pf growth 96h
O=C(O)c1ccc2c(c1)C(=O)N([C@H](Cc1ccc(C(F)(F)F)cc1)C(=O)O)C2=O	?	-2	-6	13%
COc1ccc2[nH]c3c(NCCCN4CCCC4=O)ncnc3c2c1	1%	5	38	5%
COc1cc(NC(=O)CCC(=O)c2cccs2)cc(OC)c1	17%	6	-15	?
CCN(CC)C(=O)Cn1c(=O)n(CC(=O)N2CCCCC2)c(=O)c2sccc21	-8%	-2	-9	?
CCC(O)C1CCN(C(=O)c2cc(COc3ccc(F)cc3F)on2)CC1 (configuration not stated)	12%	17	17	1%
Cn1c(SCC(=O)Nc2ccc(Br)cn2)nnc1C1CC1	-12%	2	19	-4%
Cc1cccc(OCC(O)Cn2c(N3CCCCC3)nc3c2c(=O)n(C)c(=O)n3C)c1 (configuration not stated)	?	1	-7	?
COc1cc2[nH]c(C(=O)N3CCC(Cc4ccccc4)CC3)cc2c(OC)c1OC	3.3µM*	-1	-2	3.7µM*
O=C(N/N=C/c1ccncc1)c1ccc(COc2cccc3cccnc23)cc1	8.3µM*	12	30	?
CCCc1nc2ccccc2c(=O)n1/N=C/c1ccc(O)cc1	12µM*	-2	-14	?
Brc1cccc(Nc2nc(-c3cccnc3)cs2)c1	0%	25*	.	102%
Cc1ccccc1CC1SC(N)=NC1=O (configuration not stated)	13%	-2	-5	13%
CCCCNC(=O)C1CCN(S(=O)(=O)N2CCOCC2)CC1	24%	-4	-3	-14%
Cc1cc(C)n2nc(C(=O)Nc3nccs3)nc2n1	98%	23*	84*	29%[5.75 µM]
Cc1cc2c(cc1S(=O)(=O)Nc1cccc(F)c1)n(C)c(=O)c(=O)n2C	19%	1	2	?
COc1cccc(-c2csc(N3CCN(C(=S)Nc4cccc(C)c4)CC3)n2)c1	?	18*	41	?
CCOc1ccc(/C=C/C2=NNC(=O)CC2)cc1	51%	23*	53*	71%
Cc1ccc(S(=O)(=O)c2c[nH]c3cc4c(cc3c2=O)OCO4)cc1	2%	-3	-2	3%
CCc1cccc(NS(=O)(=O)c2c(C)n[nH]c2C)c1	?	-2	-2	13µM*
C=CCSC1=N/C(=C\c2ccc3c(c2)OCO3)C(=O)S1	-2%	-3	-1	0.41µM*
CCCC(C(=O)NC1CCCC1)N(Cc1ccc(F)cc1)C(=O)c1snc(C(N)=O)c1N (configuration not stated)	?	-4	-8	?
CCCc1cc(N2CCN(C(=O)c3ccco3)CC2)n2c(nc3ccccc32)c1C#N	12µM*	8	18	.
COc1cc2cc(CCOC(=O)c3ccco3)oc(=O)c2cc1OC	19%	.	.	?
Cc1ccnc(-n2c(C)cc(/C=N/NC(=O)COc3cccc4cccnc34)c2C)c1	-19%	-2	13	-11%
CCC(=O)CCC(=O)c1ccc2ccccc2c1	62%	55*	125*	35%
SMILES	Pf growth 48h	Cycloheximide cs	Shiga toxin inh	Pf growth 96h
CC1=C(C(=O)OC(C)C)C(c2cccs2)NC(=O)N1 (configuration not stated)	-8%	11	-2	17%
CCCS(=O)(=O)N1CCC(C(=O)NCCCOC)CC1	14%	-3	-12	59%
N#Cc1ccsc1NC(=O)CSc1ncn[nH]1	23%	3	-4	35%
CN1CC(=O)N(C)c2ncn(Cc3ccccc3)c2C1=O	26%	-3	8	8.3µM*
CSCCC(NC(=O)c1ccco1)C(=O)N1CCCC(C(F)(F)F)C1 (configuration not stated)	-10%	.	.	?
Cc1ccc(S(=O)(=O)N2CCOC2CNC(=O)C(=O)NCc2ccc(Cl)cc2)cc1 (configuration not stated)	5%	-2	-11	4%
Cc1ccnc2c1ccc1ccccc12	11%	16*	21	-24%
COCCNC(=O)C1(C(F)(F)F)C/C(=C/CCO)CCCO1 (configuration not stated)	.	9	3	.
O=C(COc1ccc2ccccc2c1)Nc1nc2ccccc2[nH]1	24%	-2	29	.
O=C(c1cccc(Cl)c1)N1CCC(=O)N(C(COCc2ccccc2)Cc2ccccc2)CC1 (configuration not stated)	?	-6	-16	10µM*
O=C(CCc1ccccc1)NC(=S)NCc1ccco1	-12%	21	32	-15%
CCCc1cnc(N2CCN(S(C)(=O)=O)CC2)nc1	?	23*	41	62%
COc1cccc(/C=N/NC(=O)CNC(=O)c2cccs2)c1O	-10%	31*	46*	35%
O=C(CCCCCCC(=O)NCc1ccccc1)NCc1ccccc1	-12%	-1	-9	?
CCN(C/C=C/c1ccccc1OC)Cc1ccccc1	6%	-1	15	109%
Cc1cc(C(=O)O/N=C(\N)c2ccncc2)ccc1[N+](=O)[O-]	105%	41*	80*	84%
O=C(Nc1cccc2cccnc12)c1ccc(F)cc1	.	35*	64*	.
COc1cccc(C(=O)N/N=C/c2cn[nH]c2-c2ccc(OC)cc2OC)c1	20%	17*	13	0%
Cc1cc(C)n2c(Nc3ccc4c(c3)OCCO4)c(-c3ccco3)nc2n1	.	-3	-15	12µM*
CN(CC(=O)NCc1ccccn1)S(=O)(=O)c1ccc2ccccc2c1	20%	-3	-3	18%
Cc1ccc(Cl)cc1N(Cc1ccc(C(=O)NCc2cccnc2)cc1)S(=O)(=O)c1ccccc1	?	-3	-1	13µM*
CCOC(=O)C1CCCN(C(=O)c2cc(S(=O)(=O)N3CCCCCC3)ccc2OC)C1 (configuration not stated)	9.3µM*	.	.	9.3µM*
O=C(NN=C1CCCC1)c1[nH]c2ccc(Cl)cc2c1-c1ccccc1	?	-5	0	13µM*
NC(CCCCCP(=O)(c1ccccc1)c1ccccc1)C(=O)O (configuration not stated)	?	-1	-7	23%
COc1ccc(C)cc1NC(=O)Cn1c(=O)oc2ccccc21	0%[0.00184 µM]	1	29	8%
COc1cccc(-c2csc(N3CCN(C(=O)Nc4ccccc4Cl)CC3)n2)c1	0%	9.5*	50	17%
COc1ccc(S(=O)(=O)n2oc(=O)cc2-c2ccccc2)cc1	13%	8	18	.
CCn1c(=O)n(CC(=O)Nc2ccc(F)cc2)c(=O)c2ccccc21	-4%	-2	-8	30%
C/C(=N\NC(N)=S)C12CC3CC(CC(C3)C1)C2	.	-3	-7	5.2µM*
Clc1ccc2oc(SCc3cccnc3)nc2c1	8%[0.00184 µM]	23*	66*	26%
